# The list is not random: actives were taken first. Their share in the collection is about 6.1%.
# DRD3 agonist – activates the human D3 dopamine receptor; D3R DiscoveRx beta-arrestin cells, luminescence, 90 min; 0.58% of 410,000 active; P35462; max activation, %; AID 652048; in the data active means max activation above about 30%
#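 Cells at 1500/well, incubated overnight, then treated with pinned compounds (dopamine as control) for 90 min at 37 degrees C. DiscoveRx reagent added for 30 - 60 minutes at room temperature; luminescence read.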
# D1 agonist – human D1 receptor agonism; HEK293 T-REx D1 cells, calcium flux, agonist mode; activation, % at 2 µM; 1% of 360,000 active; AID 504660; in the data active means activation above about 30%
# Target sequence (P21728 whole entry, looked up): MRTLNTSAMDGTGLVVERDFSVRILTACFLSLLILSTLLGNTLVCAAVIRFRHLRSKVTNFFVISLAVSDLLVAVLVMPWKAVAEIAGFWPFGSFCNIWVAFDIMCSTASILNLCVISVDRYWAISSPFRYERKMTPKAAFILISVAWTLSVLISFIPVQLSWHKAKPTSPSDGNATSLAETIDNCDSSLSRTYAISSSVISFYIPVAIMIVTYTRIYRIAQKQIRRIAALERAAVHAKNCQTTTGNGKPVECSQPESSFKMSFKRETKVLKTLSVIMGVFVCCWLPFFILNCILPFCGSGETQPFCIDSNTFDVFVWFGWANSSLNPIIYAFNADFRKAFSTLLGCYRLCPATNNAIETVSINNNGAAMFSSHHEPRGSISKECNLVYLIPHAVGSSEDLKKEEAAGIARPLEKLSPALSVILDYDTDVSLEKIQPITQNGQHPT
#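 Inducible HEK293 T-REx D1 cells, force-coupled to calcium signalling, were plated at 4000 cells/well with tetracycline and held overnight at 30 C. After no-wash calcium dye loading, compound-evoked calcium rise over 180 s flagged agonists.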
# ERG Ets-DNA blk – ERG Ets/DNA interaction inhibition; P11308; fluorescence polarization, His-ERG Ets domain / labelled DNA; Potency, µM (highest dose often 76.9 µM), usual class: inhibitors; 0.028% of 370,000 active; active means well fitted inhibition curve with a large enough effect in the polarisation, with a control signal flat; inconclusive means small, poorly fitted or top-dose-only effect, or effect the other way, or a change in a side signal; inactive means no such curve, though single readings can be large or run the other way; the % refers to the polarisation;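 further: polarization taken with two DNA probes labelled with fluorescein and Texas red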
#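 His-tagged ERG Ets domain (1 uM in the protein solution; 300mM KCl, 50mM Tris-HCl, 1mM EDTA, 1mM DTT, pH 7.5) received compound, then a probe mix of 5 nM fluorescein-DNA and 100nM Texas-615-DNA. Fluorescence polarization was read for both dyes.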
# D1 PAM – enhances dopamine response at the human D1 receptor. P21728. HEK293 TREx D1 cells, calcium flux, dopamine EC20 potentiation. potentiation, % at 10 µM. 0.036% of 360,000 active. AID 504651; in the data active means potentiation above about 30%
# D1 antag – human D1 dopamine receptor antagonism | P21728 | HEK293 TREx D1 cells, calcium flux, dopamine EC80; active compounds read low | activity change, negative = inhibition, % at 10 µM | 3.2% of 360,000 active; in the data active means activity change below about -30%
#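 Antagonism measured as reduced calcium response to an EC80 dopamine addition following 180 s compound pre-read; cells were inducible HEK293 Trex D1 plated overnight at 30 C, read kinetically at 1 cycle/sec.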
# D3 antag – D3 dopamine receptor (human) antagonism; max response, negative = inhibition, %; AID 652054; D3R cells, DiscoveRx beta-arrestin luminescence, antagonist mode; active compounds read low; 2.5% of 360,000 active; P35462; in the data active means max response below about -50%; inconclusive means no clear call, values can overlap the other calls
#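 Cells expressing the human receptor were seeded at 1500 cells/well, incubated overnight at 37 degrees C in 5% CO2, then exposed to library compounds with dopamine controls for 90 minutes at 37 degrees C before luminescent detection.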
# Numbers stand for hits; . = inactive; ? = inconclusive; / = no result shown; ! = not confirmed by another sample; [ ] = another dose, or the depositor's remark.
SMILES,DRD3 agonist,D1 agonist,ERG Ets-DNA blk,D1 PAM,D1 antag,D3 antag
Cc1cccc(C)c1OCC(=O)N=Nc1c(O)[nH]c2ccc(Br)cc12,.,.,.,.,.,.
COc1ccc(S(=O)(=O)N2CCCCCC2)cc1NC(=O)CN(C)Cc1ccc2c(c1)OCO2,.,.,.,.,.,-68
COc1ccc(CCNc2nnc(Sc3nnnn3-c3ccccc3)s2)cc1OC,.,.,.,.,-53,.
O=C(CCCN=C1NS(=O)(=O)c2ccccc21)OCC(=O)c1ccccc1,.,.,.,.,-30,.
N#Cc1ccc(OCCOCCNC2CCCC2)cc1,.,.,.,.,.,-50
COc1ccccc1C(=O)NC(=O)OCCn1c(C)cnc1[N+](=O)[O-],.,.,.,.,.,.
CCN1CCC[C@H]1CNC(=O)c1c(O)c(Cl)cc(Cl)c1OC,.,.,.,.,.,-117
CN(Cc1cc(Cl)cc(Cl)c1)CC(C(=O)c1ccccc1)c1ccccc1 (stereo not drawn),.,/,/,/,/,.
C=CCN1C=CC(=C/C=C(/C#N)C(=O)OCC)C=C1,.,93,.,.,.,.
C[C@@H]1CN([C@H](C)CO)C(=O)Cc2cc(NS(=O)(=O)c3ccc(Cl)cc3)ccc2O[C@H]1CN(C)Cc1ccc(C(F)(F)F)cc1,37,/,.,/,/,.
CCCN(CCC)C(C)C(=O)NCC1(c2ccccc2)CCCC1 (stereo not drawn),.,.,.,.,-41.2,.
CC(Sc1nc2c(c(=O)n(C)c(=O)n2C)n1Cc1cc2c(cc1Cl)OCO2)C(=O)O (stereo not drawn),.,.,.,.,.,.
O=C(O)c1ccccc1-c1ccc([N+](=O)[O-])cc1Cl,.,/,/,/,/,.
CCCCn1nnnc1C(c1ccccc1)N1CCN(CC)CC1 (stereo not drawn),.,/,/,/,/,.
Cc1ccccc1OCC(O)CN1CCN(CC(O)COc2ccccc2C)CC1 (stereo not drawn),.,54,.,.,.,-57
CC1CCC2(CC1)NC(=O)N(NC(=O)c1cc3ccccc3o1)C2=O (stereo not drawn),.,.,.,/,.,.
O=C(Nc1ccccc1C(F)(F)F)N1CCOc2ccc(Cl)cc21,.,.,.,.,-35,/
CCN(Cc1cnn(C)c1)C(=O)c1cc(COc2ccc3c(c2)CCCC3)on1,.,.,.,.,.,.
CCn1ccc(C(=O)Oc2ccc(C(C)C)cc2)n1,.,.,/,.,.,.
Cc1nc(C(=O)NCC(=O)c2ccccc2)c(C(F)(F)F)o1,.,.,.,.,.,-59
COc1cccc2cc(-c3n[nH]c(=S)n3C)oc12,.,.,.,.,.,.
C/C(=C\c1ccccc1)CN1CCN(c2ccccc2F)CC1,.,.,.,.,.,-82
CCCOc1ccc(C(=O)N2CC3(CC(c4cccc(NC(=O)[C@@H]5CCC(=O)N5)c4)=NO3)C[C@H]2C(=O)NC2(C(N)=O)CC2)cc1 (stereo partly drawn),.,.,.,.,.,.
CCNC1=C(Cl)C(=O)c2ccccc2C1=O,.,.,.,.,-36,?
C(=C\c1ccccc1)/CN1CCN(C(c2cccs2)c2nnnn2-c2ccc3c(c2)OCCO3)CC1 (stereo not drawn),.,/,/,/,/,-79.4
SMILES,DRD3 agonist,D1 agonist,ERG Ets-DNA blk,D1 PAM,D1 antag,D3 antag
Cc1cc(CSc2ccccc2)ccc1NC(=O)c1ccc(CN2CCOCC2)cc1,.,.,.,.,-31,.
CC(=O)NC12CC3CC(C1)CC(C(=O)N1CCN(S(=O)(=O)c4cccc(C(F)(F)F)c4)CC1)(C3)C2,.,38,.,.,.,.
CC1(C)O[C@@H]2C[C@H]3[C@@H]4CCC5=CC(=O)C=C[C@]5(C)[C@H]4[C@@H](O)C[C@]3(C)[C@]2(C(=O)CO)O1,.,/,/,/,/,/
COc1cc(/C=C(/C#N)c2ccccc2)ccc1Oc1ccc([N+](=O)[O-])cn1,.,.,.,.,.,.
Cc1ccc2c(CC(=O)Nc3ccc4nc(N5CCOCC5)sc4c3)coc2c1,.,/,/,/,/,.
CC(C)n1cc(CN2CCCC(CNS(=O)(=O)c3cccc4cccnc34)C2)cn1 (stereo not drawn),.,.,.,.,-49,.
C/C=C(/C)C(=O)Nc1cccc(C2=NOC3(C2)C[C@@H](C(N)=O)N(C(=O)CC)C3)c1 (stereo partly drawn),.,.,.,.,.,.
COCCOC(=O)c1[nH]c2c(c1C)C(=O)CC(c1ccc(F)cc1)C2 (stereo not drawn),.,64,.,.,.,.
COc1cccc(/C=N/n2c(SC)nnc2-c2ccccc2)c1O,.,30,.,.,.,.
CCOc1cc2c(cc1OCC)C(C(=O)O)C(c1cc(Br)c(O)c(OC)c1)N(C)C2=O (stereo not drawn),.,.,.,.,-31.9,.
O=C(Nc1ccc2ccccc2c1)c1ccccc1O,.,.,.,.,-34,.
CCC1CCCCN1CCCNC(=O)c1cn(CC(C)C)c(=O)c2cc(OC)c(OC)cc12 (stereo not drawn),.,.,.,.,/,-68
COc1ccc(CN2COc3ccc4c(-c5ccccc5)cc(=O)oc4c3C2)cc1,.,.,.,.,.,/
CC(C)c1[nH]c(=O)c(C#N)c2c1CSC(C)(C)C2,.,.,.,.,.,.
COc1ccc(NC(=O)Cn2c(SCc3ccc(C)cc3)nc3cccnc32)c(OC)c1,39,.,.,.,.,/
CCCCn1nnnc1C(c1ccccc1)N1CCN(C(C)=O)CC1 (stereo not drawn),.,/,/,/,/,.
Cc1nn(C)c(Cl)c1CN1CCCC(C(=O)Nc2cccc(-n3cccn3)c2)C1 (stereo not drawn),.,.,.,.,-35,.
C/C(=N\NC(=O)c1ccn(C)n1)c1cccc(NC(=O)c2ccncc2)c1,.,.,.,.,-47,.
CC(=O)Nc1cccc(NC(=O)c2ccc3c(c2)CCN3S(=O)(=O)c2ccccc2)c1,.,.,.,.,.,.
COC(=O)COc1cccc(NC(=O)c2ccc(Cl)cc2)c1,.,.,.,.,.,.
CCOC(=O)N1CCC(Nc2c(NCCCN(CC)CC)c(=O)c2=O)CC1,.,.,.,/,.,.
CCc1c(C)c2ccc(O)c(CN3CCCC3)c2oc1=O,.,.,.,.,.,.
CCc1ccc2oc(C(=O)N3CCN(c4ccc(OC)cc4)CC3)cc(=O)c2c1,.,.,.,.,-41,.
COc1ccc(CCNc2ncnc3onc(C)c23)c(OC)c1,.,.,.,.,-45,/
COC(=O)c1c(-c2ccc(Cl)cc2)noc1N1CCN(c2ccccc2OC)CC1,.,.,.,.,-31.5,/
C=CCC(=O)OCC(=O)Nc1ccc(Oc2ccccc2)cc1,/,.,/,.,-35.2,/
Nc1c(C(=O)O)ccc2c1C(=O)c1ccccc1C2=O,.,.,.,.,.,?
CN(CC(=O)Nc1ccccc1Br)C(=O)C1CCN(C(=O)c2ccc(Cl)cc2)CC1,.,/,.,/,/,.
Cc1ccc(NC(=S)NC2CC3CCCC(C2)N3Cc2cccs2)cc1 (stereo not drawn),.,.,/,.,-87,-71

# Assay outcomes: PubChem, National Center for Advancing Translational Sciences (NCATS)
